Holding throughout (test): DAPPL (digital affinity profiling via proximity ligation, sequencing); 10 mM Tris-HCl pH 7.5, 50 mM NaCl, 1 mM DTT, 4% glycerol, room temperature, 30 min; GST-TFs on glutathione beads, 16-mer random dsDNA library, 0.1% formaldehyde crosslink after washing; high values mean tight binding
One experiment has as its target T1, FEV (Homo sapiens, UniProt Q99581 1-238).
T1 sequence: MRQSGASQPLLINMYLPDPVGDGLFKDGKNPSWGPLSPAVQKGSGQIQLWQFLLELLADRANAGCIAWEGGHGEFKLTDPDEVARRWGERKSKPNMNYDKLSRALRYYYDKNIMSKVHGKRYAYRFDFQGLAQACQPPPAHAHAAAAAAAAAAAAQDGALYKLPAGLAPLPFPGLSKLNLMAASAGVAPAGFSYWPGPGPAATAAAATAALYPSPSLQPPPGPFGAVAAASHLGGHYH
Conditions: protein: recombinant; tags: N-terminal GST; dsDNA, one strand shown. The method in brief:
(§1)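 Binding signal is given per hexamer as its read frequency for a factor divided by its frequency in the tag-only sample. GST-fused human transcription factors were expressed in yeast, captured on glutathione beads, barcoded with DNA and pooled with that sample, then incubated with 200 nmole of a 16-mer random double-stranded DNA library in Tris/NaCl/DTT/glycerol buffer for 30 min at room temperature. The pools were then washed, crosslinked, proximity-ligated, amplified by PCR and sequenced on an Illumina NextSeq500.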

The next experiment deals with ETV5 (Homo sapiens, UniProt P41161 1-510). Conditions: protein: recombinant; tags: N-terminal GST; dsDNA, one strand shown. An outline of the steps: as §1
Chain of ETV5 (P41161 whole entry): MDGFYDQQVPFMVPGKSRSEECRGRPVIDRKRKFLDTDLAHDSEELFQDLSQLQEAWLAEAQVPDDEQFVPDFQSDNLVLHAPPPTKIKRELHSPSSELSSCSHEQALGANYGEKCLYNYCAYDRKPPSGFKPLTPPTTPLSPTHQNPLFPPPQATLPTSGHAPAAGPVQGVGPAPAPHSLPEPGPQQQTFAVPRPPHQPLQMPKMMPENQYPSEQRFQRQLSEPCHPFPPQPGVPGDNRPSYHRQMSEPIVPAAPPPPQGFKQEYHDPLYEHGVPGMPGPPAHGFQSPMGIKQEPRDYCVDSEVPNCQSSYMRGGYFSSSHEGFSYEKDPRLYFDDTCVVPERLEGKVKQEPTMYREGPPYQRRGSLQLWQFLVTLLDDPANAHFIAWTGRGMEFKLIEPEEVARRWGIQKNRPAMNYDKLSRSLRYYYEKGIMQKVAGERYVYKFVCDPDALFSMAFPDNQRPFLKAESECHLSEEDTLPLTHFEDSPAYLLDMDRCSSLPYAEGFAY
The target of a further experiment is HSF1 (Homo sapiens, UniProt Q00613 1-529). The note with it: protein: recombinant; tags: N-terminal GST; chain copies: 3; dsDNA, one strand shown. The method in brief:
as §1

Another experiment has as its target T2, SPIC (Homo sapiens, UniProt Q8N5J4 1-248).
T2 sequence: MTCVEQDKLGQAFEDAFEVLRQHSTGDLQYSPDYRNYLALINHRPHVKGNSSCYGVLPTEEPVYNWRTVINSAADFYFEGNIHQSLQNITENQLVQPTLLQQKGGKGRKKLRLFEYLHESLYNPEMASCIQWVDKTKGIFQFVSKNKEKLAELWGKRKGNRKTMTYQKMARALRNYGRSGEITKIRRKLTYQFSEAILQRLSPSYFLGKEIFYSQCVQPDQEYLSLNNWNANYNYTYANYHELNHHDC
The note with it: protein: recombinant; tags: N-terminal GST; dsDNA, one strand shown. An outline of the steps: as §1

Another experiment has as its target ELF4 (Homo sapiens, UniProt Q99607 1-663). The note with it: protein: recombinant; tags: N-terminal GST; dsDNA, one strand shown. The method in brief:
as §1

The target of the next experiment is T3, ELK4 (Homo sapiens, UniProt P28324-2 1-405).
T3 sequence: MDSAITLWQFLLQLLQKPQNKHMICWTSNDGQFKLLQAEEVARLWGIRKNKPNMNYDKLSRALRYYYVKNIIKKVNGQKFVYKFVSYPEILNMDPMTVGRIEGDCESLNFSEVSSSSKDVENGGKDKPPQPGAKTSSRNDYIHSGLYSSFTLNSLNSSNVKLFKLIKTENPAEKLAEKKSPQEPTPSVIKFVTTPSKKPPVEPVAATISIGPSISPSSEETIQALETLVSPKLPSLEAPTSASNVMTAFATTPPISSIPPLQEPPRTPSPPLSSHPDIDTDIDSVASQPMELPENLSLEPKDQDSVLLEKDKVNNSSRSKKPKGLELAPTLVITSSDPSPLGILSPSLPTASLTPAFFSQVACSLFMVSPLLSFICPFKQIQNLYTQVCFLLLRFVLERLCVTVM
The note with it: protein: recombinant; tags: N-terminal GST; dsDNA, one strand shown. The method in brief: as §1

The next experiment deals with T4, ETV2 (Homo sapiens, UniProt O00321 1-342).
T4 sequence: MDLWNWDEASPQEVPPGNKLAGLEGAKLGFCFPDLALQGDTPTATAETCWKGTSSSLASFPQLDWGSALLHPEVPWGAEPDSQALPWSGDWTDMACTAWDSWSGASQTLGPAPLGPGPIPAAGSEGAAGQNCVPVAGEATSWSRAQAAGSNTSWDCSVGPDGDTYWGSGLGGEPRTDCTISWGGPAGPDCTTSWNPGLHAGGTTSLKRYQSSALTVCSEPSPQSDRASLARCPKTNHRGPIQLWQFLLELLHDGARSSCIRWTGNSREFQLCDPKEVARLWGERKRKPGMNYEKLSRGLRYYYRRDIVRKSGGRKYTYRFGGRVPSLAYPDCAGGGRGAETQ
The note with it: protein: recombinant; tags: N-terminal GST; dsDNA, one strand shown. The method in brief:
as §1

Another experiment concerns the target T5, ELF3 (Homo sapiens, UniProt P78545 1-371).
T5 sequence: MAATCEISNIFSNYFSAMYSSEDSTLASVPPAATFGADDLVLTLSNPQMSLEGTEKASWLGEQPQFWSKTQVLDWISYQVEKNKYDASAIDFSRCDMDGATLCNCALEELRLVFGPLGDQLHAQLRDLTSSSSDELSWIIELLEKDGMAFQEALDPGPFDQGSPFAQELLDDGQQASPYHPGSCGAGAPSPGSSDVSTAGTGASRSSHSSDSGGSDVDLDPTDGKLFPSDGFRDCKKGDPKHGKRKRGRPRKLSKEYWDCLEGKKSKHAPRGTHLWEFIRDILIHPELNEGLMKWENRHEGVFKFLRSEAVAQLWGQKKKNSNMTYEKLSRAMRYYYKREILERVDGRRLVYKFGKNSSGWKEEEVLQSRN
The note with it: protein: recombinant; tags: N-terminal GST; dsDNA, one strand shown. An outline of the steps: as §1

The next experiment has as its target CRX (Homo sapiens, UniProt O43186 1-299). Conditions: protein: recombinant; tags: N-terminal GST; dsDNA, one strand shown. An outline of the steps:
as §1

The target of the next experiment is ETV1 (Homo sapiens, UniProt P50549 1-477). Conditions: protein: recombinant; tags: N-terminal GST; dsDNA, one strand shown. An outline of the steps: as §1
Chain of ETV1 (P50549 whole entry): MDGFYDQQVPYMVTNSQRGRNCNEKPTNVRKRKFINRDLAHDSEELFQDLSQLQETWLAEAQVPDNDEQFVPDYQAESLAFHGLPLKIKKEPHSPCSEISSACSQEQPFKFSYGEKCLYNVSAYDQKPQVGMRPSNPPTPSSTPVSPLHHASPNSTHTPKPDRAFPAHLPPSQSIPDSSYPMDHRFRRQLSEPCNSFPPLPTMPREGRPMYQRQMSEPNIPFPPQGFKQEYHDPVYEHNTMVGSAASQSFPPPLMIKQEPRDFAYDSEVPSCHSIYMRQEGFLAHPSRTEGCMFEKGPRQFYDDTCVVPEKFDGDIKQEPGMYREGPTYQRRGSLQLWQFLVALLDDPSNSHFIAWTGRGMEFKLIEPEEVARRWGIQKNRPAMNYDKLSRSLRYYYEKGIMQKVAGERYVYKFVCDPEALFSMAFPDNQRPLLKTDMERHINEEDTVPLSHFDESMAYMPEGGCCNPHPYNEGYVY
The next experiment addresses T6, ERF (Homo sapiens, UniProt P50548 1-548).
T6 sequence: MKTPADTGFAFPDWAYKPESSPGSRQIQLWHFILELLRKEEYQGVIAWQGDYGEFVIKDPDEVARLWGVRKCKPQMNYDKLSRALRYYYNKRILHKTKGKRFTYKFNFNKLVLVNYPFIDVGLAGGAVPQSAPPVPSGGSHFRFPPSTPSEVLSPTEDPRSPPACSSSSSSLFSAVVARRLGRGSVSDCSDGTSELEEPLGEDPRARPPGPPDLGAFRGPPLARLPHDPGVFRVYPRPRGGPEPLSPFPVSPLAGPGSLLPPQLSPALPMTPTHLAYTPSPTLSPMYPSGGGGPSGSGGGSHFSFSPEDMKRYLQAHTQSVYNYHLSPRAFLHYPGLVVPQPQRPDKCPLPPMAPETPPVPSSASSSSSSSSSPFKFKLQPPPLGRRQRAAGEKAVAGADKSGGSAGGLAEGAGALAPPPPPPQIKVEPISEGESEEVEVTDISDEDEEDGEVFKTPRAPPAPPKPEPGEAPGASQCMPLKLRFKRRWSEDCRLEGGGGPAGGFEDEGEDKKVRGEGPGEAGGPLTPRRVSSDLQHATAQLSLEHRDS
Conditions: protein: recombinant; tags: N-terminal GST; dsDNA, one strand shown. The method in brief:
as §1

The target in a further experiment is T7, ETV3L (Homo sapiens, UniProt Q6ZN32 1-361).
T7 sequence: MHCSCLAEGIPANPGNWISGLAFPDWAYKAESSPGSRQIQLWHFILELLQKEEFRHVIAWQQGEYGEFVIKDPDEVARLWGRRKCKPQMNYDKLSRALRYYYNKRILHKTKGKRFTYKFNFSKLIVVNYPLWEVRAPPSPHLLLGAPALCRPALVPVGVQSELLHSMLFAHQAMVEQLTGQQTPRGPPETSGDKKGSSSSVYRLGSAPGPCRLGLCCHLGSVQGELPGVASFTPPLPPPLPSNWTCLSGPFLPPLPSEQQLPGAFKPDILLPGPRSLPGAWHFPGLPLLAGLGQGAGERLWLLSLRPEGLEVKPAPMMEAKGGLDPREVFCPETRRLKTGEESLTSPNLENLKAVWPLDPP
Conditions: protein: recombinant; tags: N-terminal GST; dsDNA, one strand shown. The method in brief: as §1

For the next experiment, the target named is T8, ETS2 (Homo sapiens, UniProt P15036 1-469).
T8 sequence: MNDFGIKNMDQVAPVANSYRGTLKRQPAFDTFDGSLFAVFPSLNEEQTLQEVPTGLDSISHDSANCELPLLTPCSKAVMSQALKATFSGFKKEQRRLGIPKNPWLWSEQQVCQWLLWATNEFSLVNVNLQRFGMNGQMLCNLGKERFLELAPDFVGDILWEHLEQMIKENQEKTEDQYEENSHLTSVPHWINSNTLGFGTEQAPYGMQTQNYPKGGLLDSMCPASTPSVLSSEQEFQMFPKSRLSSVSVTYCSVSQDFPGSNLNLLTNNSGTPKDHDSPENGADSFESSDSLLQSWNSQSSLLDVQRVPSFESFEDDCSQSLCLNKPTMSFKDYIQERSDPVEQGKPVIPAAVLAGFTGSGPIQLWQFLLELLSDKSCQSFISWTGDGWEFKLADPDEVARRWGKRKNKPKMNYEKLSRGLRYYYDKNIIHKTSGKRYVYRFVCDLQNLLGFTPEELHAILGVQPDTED
Conditions: protein: recombinant; tags: N-terminal GST; dsDNA, one strand shown. The method in brief: as §1

Another experiment concerns the target T9, SPDEF (Homo sapiens, UniProt O95238 1-335).
T9 sequence: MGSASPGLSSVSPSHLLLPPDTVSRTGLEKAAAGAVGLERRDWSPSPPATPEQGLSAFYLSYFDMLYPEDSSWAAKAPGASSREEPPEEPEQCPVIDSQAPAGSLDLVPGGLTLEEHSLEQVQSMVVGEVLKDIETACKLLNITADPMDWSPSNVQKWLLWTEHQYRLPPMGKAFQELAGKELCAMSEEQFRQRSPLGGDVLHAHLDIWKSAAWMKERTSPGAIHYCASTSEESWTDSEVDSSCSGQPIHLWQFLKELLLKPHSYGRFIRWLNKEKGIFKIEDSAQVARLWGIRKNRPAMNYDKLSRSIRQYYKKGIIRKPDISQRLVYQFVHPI
Conditions: protein: recombinant; tags: N-terminal GST; dsDNA, one strand shown. The method in brief: as §1

The target in another experiment is T10, ETV7 (Homo sapiens, UniProt Q9Y603 1-341).
T10 sequence: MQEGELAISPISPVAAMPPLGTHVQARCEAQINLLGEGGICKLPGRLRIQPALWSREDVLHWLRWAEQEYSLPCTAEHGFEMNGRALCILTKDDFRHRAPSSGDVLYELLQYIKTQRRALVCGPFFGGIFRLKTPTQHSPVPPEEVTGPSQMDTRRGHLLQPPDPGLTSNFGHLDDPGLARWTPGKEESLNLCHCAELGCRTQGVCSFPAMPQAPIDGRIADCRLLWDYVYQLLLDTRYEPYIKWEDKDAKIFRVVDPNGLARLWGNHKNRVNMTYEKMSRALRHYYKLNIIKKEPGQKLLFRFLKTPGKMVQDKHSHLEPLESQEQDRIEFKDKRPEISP
Conditions: protein: recombinant; tags: N-terminal GST; dsDNA, one strand shown. The method in brief: as §1

In another experiment the target is T11, ELF5 (Homo sapiens, UniProt Q9UKW6-2 1-255).
T11 sequence: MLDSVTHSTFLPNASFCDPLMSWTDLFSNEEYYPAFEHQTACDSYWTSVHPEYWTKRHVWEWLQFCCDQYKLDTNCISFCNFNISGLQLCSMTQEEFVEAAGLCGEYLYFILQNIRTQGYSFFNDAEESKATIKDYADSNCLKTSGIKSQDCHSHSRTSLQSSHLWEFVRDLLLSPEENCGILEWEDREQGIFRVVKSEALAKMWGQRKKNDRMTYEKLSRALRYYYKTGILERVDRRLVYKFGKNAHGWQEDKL
Conditions: protein: recombinant; tags: N-terminal GST; dsDNA, one strand shown. An outline of the steps:
as §1

For another experiment, the target named is T12, ETV3 (Homo sapiens, UniProt P41162-2 1-143).
T12 sequence: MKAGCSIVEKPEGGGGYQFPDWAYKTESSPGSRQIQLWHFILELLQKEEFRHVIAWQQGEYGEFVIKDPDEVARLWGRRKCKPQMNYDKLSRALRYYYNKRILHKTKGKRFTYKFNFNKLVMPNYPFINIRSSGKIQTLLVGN
Conditions: protein: recombinant; tags: N-terminal GST; dsDNA, one strand shown. An outline of the steps:
as §1

The target of the next experiment is ETV6 (Homo sapiens, UniProt P41212 1-452). The note with it: protein: recombinant; tags: N-terminal GST; dsDNA, one strand shown. An outline of the steps: as §1
Chain of ETV6 (P41212 whole entry): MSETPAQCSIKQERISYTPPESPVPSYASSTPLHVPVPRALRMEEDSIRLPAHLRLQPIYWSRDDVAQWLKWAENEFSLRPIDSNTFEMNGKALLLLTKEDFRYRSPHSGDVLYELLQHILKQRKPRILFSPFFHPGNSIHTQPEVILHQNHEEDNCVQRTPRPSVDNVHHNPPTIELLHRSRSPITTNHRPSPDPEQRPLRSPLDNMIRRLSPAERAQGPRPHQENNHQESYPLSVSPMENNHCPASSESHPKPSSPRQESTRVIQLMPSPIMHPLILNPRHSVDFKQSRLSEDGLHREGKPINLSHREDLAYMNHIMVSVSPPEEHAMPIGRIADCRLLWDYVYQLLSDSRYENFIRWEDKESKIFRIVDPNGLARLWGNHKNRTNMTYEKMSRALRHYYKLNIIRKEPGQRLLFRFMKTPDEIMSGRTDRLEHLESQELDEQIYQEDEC

Chain of HSF1 (Q00613 whole entry): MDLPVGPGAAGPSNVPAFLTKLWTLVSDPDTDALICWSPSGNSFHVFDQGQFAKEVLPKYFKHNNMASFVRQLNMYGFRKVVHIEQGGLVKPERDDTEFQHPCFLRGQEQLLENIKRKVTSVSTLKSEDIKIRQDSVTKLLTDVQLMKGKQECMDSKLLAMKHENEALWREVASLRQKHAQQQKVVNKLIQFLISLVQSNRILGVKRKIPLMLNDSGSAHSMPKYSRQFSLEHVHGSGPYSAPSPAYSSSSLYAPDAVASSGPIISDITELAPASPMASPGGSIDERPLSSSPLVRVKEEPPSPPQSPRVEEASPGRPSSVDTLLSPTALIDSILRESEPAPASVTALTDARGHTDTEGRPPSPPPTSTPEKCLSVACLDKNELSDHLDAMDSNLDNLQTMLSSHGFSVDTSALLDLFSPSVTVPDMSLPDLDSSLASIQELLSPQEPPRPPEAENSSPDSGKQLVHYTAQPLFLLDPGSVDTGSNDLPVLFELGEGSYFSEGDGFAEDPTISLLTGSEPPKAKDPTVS
Chain of ELF4 (Q99607 whole entry): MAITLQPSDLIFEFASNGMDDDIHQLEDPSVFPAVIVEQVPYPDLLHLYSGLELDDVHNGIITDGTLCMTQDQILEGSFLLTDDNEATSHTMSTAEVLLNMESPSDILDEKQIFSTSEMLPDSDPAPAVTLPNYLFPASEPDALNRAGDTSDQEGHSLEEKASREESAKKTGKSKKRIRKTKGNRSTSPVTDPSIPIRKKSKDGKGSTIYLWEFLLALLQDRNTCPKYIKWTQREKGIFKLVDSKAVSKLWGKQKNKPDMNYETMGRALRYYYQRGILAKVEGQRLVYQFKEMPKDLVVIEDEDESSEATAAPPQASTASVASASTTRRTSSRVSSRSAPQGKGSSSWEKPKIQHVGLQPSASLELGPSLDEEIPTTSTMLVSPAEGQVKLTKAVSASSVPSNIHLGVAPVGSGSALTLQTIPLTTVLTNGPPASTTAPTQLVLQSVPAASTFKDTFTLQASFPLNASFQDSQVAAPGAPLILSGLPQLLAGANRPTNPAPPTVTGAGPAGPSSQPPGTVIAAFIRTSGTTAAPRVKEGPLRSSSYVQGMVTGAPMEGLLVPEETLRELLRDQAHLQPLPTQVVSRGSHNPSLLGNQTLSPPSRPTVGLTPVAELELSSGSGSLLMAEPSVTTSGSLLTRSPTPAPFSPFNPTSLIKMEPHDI
Chain of CRX (O43186 whole entry): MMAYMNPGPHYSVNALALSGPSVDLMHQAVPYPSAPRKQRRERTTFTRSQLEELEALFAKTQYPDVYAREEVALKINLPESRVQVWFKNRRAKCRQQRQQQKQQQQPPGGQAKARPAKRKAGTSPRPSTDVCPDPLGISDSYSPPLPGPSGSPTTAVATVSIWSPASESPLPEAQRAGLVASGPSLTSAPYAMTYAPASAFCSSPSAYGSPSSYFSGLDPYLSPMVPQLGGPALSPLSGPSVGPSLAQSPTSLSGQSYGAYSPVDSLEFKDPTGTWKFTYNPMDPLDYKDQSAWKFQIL

For the sequence ACGCTA, the binding signal is 1.13 fold enrichment (6-mer frequency, TF over GST control) in the experiment with FEV; 1.17 fold enrichment (6-mer frequency, TF over GST control) in the experiment with ETV5; 1.12 fold enrichment (6-mer frequency, TF over GST control) in the experiment with HSF1; 1.09 fold enrichment (6-mer frequency, TF over GST control) with SPIC; 1.25 fold enrichment (6-mer frequency, TF over GST control) in the experiment with ELF4; 1.06 fold enrichment (6-mer frequency, TF over GST control) in the experiment with ELK4. For the same sequence, the binding signal with ETV2 was 1.28 fold enrichment (6-mer frequency, TF over GST control); in the experiment with ELF3, 1.17 fold enrichment (6-mer frequency, TF over GST control); in the experiment with CRX it was 1.18 fold enrichment (6-mer frequency, TF over GST control); in the experiment with ETV1, 1.09 fold enrichment (6-mer frequency, TF over GST control); with ERF it was 1.2 fold enrichment (6-mer frequency, TF over GST control); with ETV3L it was 1.12 fold enrichment (6-mer frequency, TF over GST control). The binding signal was 1.01 fold enrichment (6-mer frequency, TF over GST control) in the experiment with ETS2; 1.15 fold enrichment (6-mer frequency, TF over GST control) with SPDEF; 1.17 fold enrichment (6-mer frequency, TF over GST control) with ETV7; 1.12 fold enrichment (6-mer frequency, TF over GST control) with ELF5; 1.21 fold enrichment (6-mer frequency, TF over GST control) with ETV3; 1.08 fold enrichment (6-mer frequency, TF over GST control) in the experiment with ETV6.

The values above are taken from PMC7862700, “An all-to-all approach to the identification of sequence-specific readers for epigenetic DNA modifications on cytosine”.
